Screening results as filed in PubChem BioAssay.
Most compounds without a hit are left out; they make up all but 3.1% or so of the library.
ERAP1 HTS inh = blocks human ERAP1 aminopeptidase activity. Q9NZ08. recombinant ERAP1, Leu-AMC fluorescence, 60 min. inhibition, % at 10.7 µM. 0.15% of 340,000 active;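 active means mean replicate inhibition of at least 30%, or all replicates individually reaching that 30% level; inactive means mean below 30% and not every replicate reaching it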;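 further: 0% = neutral control wells and 100% = L-leucinethiol positive control wells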
SIRT5 block = sirtuin-5 (human) deacylase inhibition. AID 652115. inhibition, % at 15 µM. Purified SirT5, succinyl-peptide AMC, trypsin-coupled fluorescence. 1.1% of 330,000 active; in the data active means inhibition above about 15%
CASP6 VEID inh = inhibitors of human caspase-6 | purified caspase-6, Z-VEID-R110 cleavage fluorescence | inhibition, % at 12.5 µM | 0.53% of 350,000 active | AID 686996;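 active means mean inhibition across replicates at least about 35%, with every replicate also reaching that limit, limit read from the data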;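 further: 0% = median of neutral control wells and 100% = no fluorescence left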
Target sequence (P55212 24-179 limits assumed): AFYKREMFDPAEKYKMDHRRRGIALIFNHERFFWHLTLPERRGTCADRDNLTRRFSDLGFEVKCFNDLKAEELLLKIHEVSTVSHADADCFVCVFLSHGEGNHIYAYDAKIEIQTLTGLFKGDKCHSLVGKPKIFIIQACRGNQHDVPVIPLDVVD
Target sequence (P55212 194-293 limits assumed): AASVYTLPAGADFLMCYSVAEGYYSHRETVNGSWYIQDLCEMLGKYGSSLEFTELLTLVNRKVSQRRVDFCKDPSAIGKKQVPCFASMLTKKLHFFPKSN
FGF22 binding = shifts melting point of recombinant human FGF22. activity (Tm shift, normalised), % at 9.99 µM. AID 651658. recombinant FGF22 thermal shift, SYPRO orange fluorescence; percent of sucrose octasulfate shift, DMSO zero. Q9HCT0. 1.5% of 340,000 active;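 active means mean Tm shift, scaled 0 neutral to 100 positive control, at about 1.3% or above, every replicate too, limit read from the data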
Numbers without * were called inactive; x = no result shown.

SMILES	ERAP1 HTS inh	SIRT5 block	CASP6 VEID inh	FGF22 binding
O=C(N/C=C/n1cnc2cc(C(F)(F)F)ccc21)c1ccc(F)cc1	-2	x	-3	0
Cc1cc(C)n(C(=O)c2ccc([N+](=O)[O-])cc2N)n1	1	0	2	43*
O=C(CCN1CCCCC1)N[C@@H]1C=C[C@H](CC(=O)N2CCC(Cc3ccccc3)CC2)O[C@H]1CO	-1	15*	1	0
O=c1c(O[C@H]2O[C@@H](CO)[C@H](O)[C@@H](O)[C@@H]2O)c(-c2ccc(O)cc2)oc2cc(O)cc(O)c12	x	x	23	0
C[C@@H]1CN([C@H](C)CO)C(=O)c2cc(NC(=O)CCCN(C)C)ccc2O[C@@H]1CN(C)S(=O)(=O)c1ccccc1	0	x	0	0
C=CCNC(=O)[C@@H]1[C@H]2C(=O)O[C@H](c3ccccc3)[C@H](c3ccccc3)N2[C@H](c2ccc(O)cc2)[C@@]12C(=O)N(C(=O)OCCOC)c1ccc(C#Cc3ccc(OC)cc3)cc12	-1	-3	-1	0
O=C(Nc1nc2ccccc2s1)c1ccccc1[N+](=O)[O-]	3	-3	2	0
COc1ccccc1-c1ccc2c(c1)O[C@@H](CN(C)S(=O)(=O)c1ccc(F)cc1)[C@@H](C)CN([C@H](C)CO)S2(=O)=O	-1	20*	1	0
CCOC(=O)c1nc(NCc2ccccc2)c2ccccc2n1	4	-3	-4	44*
COc1ccccc1/C=C/C(=O)Oc1cccc2cccnc12	-4	-1	3	43*
CCOc1cc(NC(=S)NCC2CCCO2)c(OCC)cc1NC(=O)C1CC1 (stereo not given)	1	-1	-7	43*
COc1ccc(CN(C)C[C@@H]2Oc3ccc(NC(=O)C4CC4)cc3CC(=O)N([C@@H](C)CO)C[C@H]2C)cc1	-1	x	-1	1
COc1ccccc1NC(=O)c1cccc(N2C(=O)C3C4C=CC(C4)C3C2=O)c1 (stereo not given)	-1	-3	1	44*
CCCc1cn(CC[C@@H]2CC[C@H](NC(=O)C3CCCCC3)[C@@H](CO)O2)nn1	0	16*	2	0
O=C(N/N=C/c1ccoc1)c1ccccc1O	3	2	50*	0
O=C(NCc1ccccc1)NCc1cccs1	-6	-3	-2	43*
O=C1N[C@@H](Cc2ccccc2)C(=O)N2[C@@H]1C[C@]1(Br)c3ccccc3N(S(=O)(=O)c3ccccc3)[C@H]21	4	-1	3	0
COC(=O)C[C@H]1CC[C@H]2[C@H](COc3ccc(NC(=O)c4cccc(OC)c4)cc3C(=O)N2C)O1	3	-1	2	0
Cc1ccc(S(=O)(=O)NN2C(=O)/C(=C/c3ccc(C(=O)O)cc3)SC2=S)cc1	13	-7	15	x
Cc1ccc(C)c(N)c1	-1	x	-4	0
NC(=O)c1nn(-c2ccc(Cl)cc2Cl)c(=O)cc1O	1	2	0	44*
CC1CCN(C(=O)COC(=O)c2ccc(Br)o2)CC1	-1	-2	-3	0
O=C(OCc1cn([C@H]2CN(Cc3cccs3)[C@@H](c3ccccc3)C[C@@H]2O)nn1)c1ccccc1	2	-7	-1	0
Cc1cccc(N2CCN(Cc3nc(-c4cccc(Cl)c4)oc3C)CC2)n1	0	-1	-1	0
CCc1ccc2c(c1)C(NC(C)=O)C(=O)N2CC (stereo not given)	-5	-3	-1	0
SMILES	ERAP1 HTS inh	SIRT5 block	CASP6 VEID inh	FGF22 binding
O=C(O)c1cc2ccccc2cn1	1	x	1	1
CC(C(=O)Nc1ccc(S(=O)(=O)N2CCOCC2)cc1)N1CCN(c2ccccn2)CC1 (stereo not given)	2	29*	-8	0
CCCCn1c(N)c(N(CCOC)C(=O)C2CCCN(C(=O)c3ccc(Cl)cc3)C2)c(=O)[nH]c1=O (stereo not given)	62*	0	1	0
CC(C)NC(=O)N[C@H]1CC[C@H](CCNC(=O)C2CCCC2)O[C@@H]1CO	x	25*	x	0
CCCNC(=O)C[C@@H]1CC[C@H]2[C@@H](COc3ccc(NC(=O)c4cc(C)on4)cc3C(=O)N2C)O1	-1	0	1	0
O=C(O)c1ccc2nc(-c3ccco3)c(-c3ccco3)nc2c1	20	22*	72*	0
C[C@@H](NC(=O)C[C@H]1CC[C@H](NC(=O)Cc2ccccn2)[C@@H](CO)O1)c1ccccc1	-1	1	0	0
